Experimental findings from patent publication US20240200044, “EVOLUTION OF TALENS” (President and Fellows of Harvard College, published 2024) are described below.

This test addresses CBX8-directed TALE-omega K59E (synthetic construct, UniProt Q56830 SEQ:41-724, K59E). Put plainly: one_hybrid; versus canonical CBX8 TALE. As to conditions: tags: N-terminal FLAG-NLS, C-terminal RNAP omega; dsDNA, one strand shown.

As to TTCAGGAGGGCTTCGGC, the binding signal came out at 2 fold decrease.
